Screens as filed in PubChem.
Beta cell apopt: beta cell apoptosis inhibition; 0.8% of 300,000 active; protection from apoptosis, % (concentration not given with the values); AID 435005; INS-1E cytokine-induced death, ATP luminescence, 48 h; percent of positive-control rescue, neutral wells zero;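 active = Every replicate reaches about 75%, or at least half do and their mean reaches it too, limit read from the data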;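 note: 0% = cytokine-treated negative control wells and 100% = positive control rescue; higher means more ATP so stronger rescue from cytokine killing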
CSC inhib: blocks cancer stem cells | cancer stem cell-like cells viability, luminescence | inhibition, % at 7.5 µM | AID 2717 | 1.1% of 300,000 active; in the data active = inhibition above about 75%; tested in HMLE shEcad cells
MPTP inh: inhibitors of mitochondrial permeability transition pore | 1.4% of 360,000 active | inhibition, % at 10 µM | isolated mouse mitochondria, Ca2+ swelling absorbance, 30 min | AID 602449;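 active = inhibition of 50% or more, scaled per plate between neutral and stimulator controls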;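 note: 0% = DMSO wells given calcium and 100% = 1 mM EGTA wells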
NR3A LBD binder: modulators (binders) of human NR3A ligand-binding domain; NR3A LBD differential scanning fluorimetry, Tm shift; 0% = protein alone, 100% = glycine-bound protein; Tm shift relative to glycine control, % at 25 µM; 2.5% of 340,000 active;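 active = melting temperature shift of at least 10% of the positive control shift, at one fixed dose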
Mdm2 MdmX PPI: disrupts the human Mdm2-MdmX interaction; AID 485346; SaOS-2 split-luciferase Mdm2/MdmX complementation, luminescence; O15151+Q00987; 3% of 330,000 active; inhibition, % at 8 µM;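 active = inhibition of at least 50% at 8 µM in the primary screen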
Target sequence (O15151 whole entry, looked up): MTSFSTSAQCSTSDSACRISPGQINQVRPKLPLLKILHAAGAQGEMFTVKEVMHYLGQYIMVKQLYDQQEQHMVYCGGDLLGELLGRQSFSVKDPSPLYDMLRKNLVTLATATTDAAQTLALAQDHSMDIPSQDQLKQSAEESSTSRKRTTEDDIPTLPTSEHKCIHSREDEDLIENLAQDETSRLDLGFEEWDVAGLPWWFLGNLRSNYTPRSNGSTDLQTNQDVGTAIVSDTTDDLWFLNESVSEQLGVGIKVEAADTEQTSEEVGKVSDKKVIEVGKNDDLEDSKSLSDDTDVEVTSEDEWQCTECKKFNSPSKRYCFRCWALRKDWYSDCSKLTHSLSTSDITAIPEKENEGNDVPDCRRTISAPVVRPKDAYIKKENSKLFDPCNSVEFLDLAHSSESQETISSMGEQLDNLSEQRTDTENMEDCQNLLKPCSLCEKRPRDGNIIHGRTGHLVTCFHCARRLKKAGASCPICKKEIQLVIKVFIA
Target sequence (Q00987 whole entry, looked up): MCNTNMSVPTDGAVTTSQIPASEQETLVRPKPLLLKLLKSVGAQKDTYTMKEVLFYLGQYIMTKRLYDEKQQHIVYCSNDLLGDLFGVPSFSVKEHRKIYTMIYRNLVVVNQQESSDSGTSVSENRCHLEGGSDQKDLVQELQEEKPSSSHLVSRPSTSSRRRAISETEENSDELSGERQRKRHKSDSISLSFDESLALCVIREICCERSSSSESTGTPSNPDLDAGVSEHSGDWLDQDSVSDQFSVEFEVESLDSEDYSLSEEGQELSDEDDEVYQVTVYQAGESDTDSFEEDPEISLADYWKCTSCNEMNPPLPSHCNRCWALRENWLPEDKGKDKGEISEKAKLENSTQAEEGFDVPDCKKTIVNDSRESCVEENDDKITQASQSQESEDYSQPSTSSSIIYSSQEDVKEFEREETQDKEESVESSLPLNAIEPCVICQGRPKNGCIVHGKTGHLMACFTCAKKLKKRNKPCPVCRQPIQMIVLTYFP
SKKanGAS inh: SKKanGAS growth inhibition; inhibition, % at 7.5 µM; 1.3% of 300,000 active; S. pyogenes SKKanGAS, kanamycin growth, BacTiter-Glo, 6 h;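 active = mean replicate score, as percent of positive control median, at least 50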;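 note: strain carries kanamycin resistance gene driven by streptokinase promoter and grows in 40 µg/ml kanamycin; loss of luminescence reflects streptokinase promoter inhibition or plain growth inhibition; 0% = median of DMSO wells and 100% = positive control at its reference dose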
Mdm2-MdmX conf: human Mdm2/MdmX binding inhibition, confirmed; luminescent assay; inhibition, % at 8 µM; shares compounds with Mdm2 MdmX PPI; 55% of 10,000 active; in the data active = inhibition above about 40%
Full FLuc ctr: counter-screen for Mdm2/MdmX inhibitors: full-length luciferase; shares compounds with Mdm2 MdmX PPI; SaOS-2 full-length luciferase counterscreen, luminescence; inhibition, % at 8 µM; 77% of 6,200 active; AID 504607;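 active = mean inhibition at 8 µM reaching about 37%, which flags the compound as non-specific, limit read from the data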;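 note: p53-null SaOS-2 cells with luciferase driven by a doxycycline-inducible promoter; compound on cells about two nights before reading with doxycycline added after day one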
An asterisk follows results filed as active; ? = inconclusive; . = no result given. Most compounds without a hit are left out; they make up all but 6.9% or so of the library.

SMILES	Beta cell apopt	CSC inhib	MPTP inh	NR3A LBD binder	Mdm2 MdmX PPI	SKKanGAS inh	Mdm2-MdmX conf	Full FLuc ctr
CC(=O)c1cnc2nc(SCc3cccc(C)c3)nn2c1C	-2.0	3.9	0.1	1.7	21.3	3.5	.	.
COc1ccc2oc(C(=O)OCC(=O)N(C)c3c(N)n(Cc4ccccc4)c(=O)[nH]c3=O)c(C)c2c1	.	2.8	-1.0	-0.5	-24.3	0.0	.	.
Cn1c(SCC(=O)NNC(=O)Nc2ccccc2)nnc1-c1ccccc1	-7.0	-2.2	0.8	-0.2	0.8	3.2	.	.
CCc1cc2c(nc1CC)CCN(CC/C(C)=N/OC[C@H]1O[C@H](c3ccccc3)C=C[C@@H]1Oc1ccc(OC)cc1)C2	.	.	.	.	53.5*	2.8	41.2*	65.1*
CC(C)[C@H](NC(=O)c1ccc(C(C)(C)C)cc1)C(=O)N1CCN(Cc2ccc3c(c2)OCO3)CC1	25.1	.	0.9	-2.0	52.3*	.	32.3	55.0*
Cc1nc(SCc2nc3ccccc3[nH]2)c2oc3ccccc3c2n1	5.4	3.4	-0.5	-6.2	34.8	19.6	.	.
Cc1ccc(C)c(S(=O)(=O)NCCCc2ccccc2)c1	-4.2	-4.6	0.5	2.4	-3.1	-0.5	.	.
COc1ccc2nc(N=Nc3ccc(O)c4ccccc34)sc2c1	?	91.9*	5.8	-4.5	65.5*	-8.8	77.5*	35.3
CC1CCC(C(C)C)C(OC(=O)COC(=O)c2cccn2C)C1 (centres undefined)	1.5	-16.5	0.7	2.6	18.9	44.1	.	.
O=C(Nc1cc(C(F)(F)F)ccc1N1CCCCC1)c1ccco1	-1.1	-5.4	1.7	-6.0	15.3	7.3	.	.
O=C(O)c1cccnc1SCC(=O)C12CC3CC(CC(C3)C1)C2	-11.6	12.6	1.2	3.8	-5.8	-18.0	.	.
COc1ncnc2c1ncn2CC1COC(C)(C)O1 (centres undefined)	-7.4	-5.5	0.4	0.9	-7.2	-6.0	.	.
O=C(O)c1cccc(NC(=S)NC(=O)c2ccncc2)c1	-3.0	-7.1	-1.3	0.7	52.8*	-1.5	14.2	.
NC(=O)c1nc(-c2ccco2)nc2c1[nH]c(=O)n2-c1ccc(Cl)c(Cl)c1	29.6	1.1	2.0	-1.6	75.3*	-3.5	13.9	.
CCOC(=O)c1c(NC(=O)c2ccc(S(=O)(=O)N3CCOCC3)cc2)sc2c1CC(C)(C)NC2(C)C	-1.1	12.0	0.6	0.6	55.4*	-0.5	34.4	.
CN=C1S/C(=C\c2cn(CC(=O)OC)c3ccccc23)C(=O)N1C	-2.8	-6.3	2.4	-2.9	26.3	-4.7	.	.
O=C(Nc1cccc(NC(=O)c2cccs2)c1)c1ccc([N+](=O)[O-])o1	12.4	?	5.4	7.6	60.6*	58.8*	56.5*	44.1*
O=[N+]([O-])c1cc2c(cc1/C=N/Nc1nc(Nc3ccccc3)nc(N3CCCCC3)n1)OCO2	10.0	4.0	0.7	-0.8	63.6*	19.8	42.5*	37.3*
Cc1ccc(Cc2c(C3CCCCC3)nc3cc(C)c(Br)c(C)n23)cc1	.	.	0.7	.	.	.	.	.
C/C(=N\NC(=O)CCCNc1ccccc1)c1ccncc1	-6.3	.	-1.5	-1.0	6.5	3.5	.	.
Cc1ccc(-c2nn(-c3ccccc3)c3[nH]c(=O)c(CNCc4ccccc4)cc23)cc1	-1.0	52.8	5.0	-6.8	52.4*	32.9	11.8	.
COc1ccc(-c2csc3nc(-c4ccc(C)cc4)oc(=O)c23)cc1OC	17.4	23.3	0.7	-2.4	92.3*	3.8	21.3	.
CCCN1CCC(NCc2cn(C)nc2-c2ccc(Oc3ccccc3)cc2)CC1	4.2	6.2	-0.5	-1.0	64.7*	-11.3	64.8*	56.5*
NC(=O)c1ccc(C(=O)N/N=C(/Cc2ccccc2)c2ccccc2)cc1	-7.4	-8.3	0.8	1.6	30.8	6.8	.	.
Cc1ccc(NCc2ccco2)cc1C	-5.0	-2.6	-2.6	-1.4	-10.8	1.0	.	.
O=C(O)Cc1cc(I)c(Oc2ccc(O)c(I)c2)c(I)c1	-3.1	47.1	.	.	52.9*	26.3	6.9	.
COc1ccccc1NC(=O)COc1ccc2ccccc2c1	.	-3.3	-2.2	1.5	-8.7	35.7	.	.
